Records with an inconclusive call do not appear. Where a call stands in place of a potency, no number is given. Values without a mark were called inactive. The source made the active and inactive calls. Calls come from the whole dose curve; as a rule, active = well fitted curve in the direction sought with a large enough effect; inconclusive = small, poorly fitted or top-dose-only effect, or another doubt; inactive = no such curve, though single readings can be large; an effect the other way counts as inactive or inconclusive.
Assays:
[1] = target: Calcium and integrin-binding protein 1 (Homo sapiens) (UniProt Q99828); experiment: Primary qHTS for Identification of Calcium Integrin Binding Protein 1 (CIB1) Competitor (AID 1508620);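 note: GST tagged CIB1 binding a fluorescein labelled alphaIIb integrin peptide tracer; top concentration of the series differs between compounds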
Outline: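 Fluorescence polarization competition: GST-tagged CIB1 (1 uM final) preincubated with compound 15 min at room temperature, then FITC-labelled alphaIIb peptide (100 nM final) added. After 15 min at room temperature, polarization read at Ex 480/Em 540.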

[2] = Primary qHTS for inhibitors of nuclear receptor binding SET domain protein 2 (NSD2) in an isogenic RCH-ACV NSD2 p.E1099K mutant (9B) (AID 1645876); note: nearly all actives have a fitted effect of over 70% in size; note: potency is the fitted concentration of half-maximal effect
[3] = Primary qHTS for inhibitors of nuclear receptor binding SET domain protein 2 (NSD2) in an RCH-ACV wild type WT cells (2C) (AID 1645877); note: nearly all actives have a fitted effect of over 70% in size; note: potency is the fitted concentration of half-maximal effect

Chain of Calcium and integrin-binding protein 1 (Homo sapiens) (Q99828 whole entry, looked up): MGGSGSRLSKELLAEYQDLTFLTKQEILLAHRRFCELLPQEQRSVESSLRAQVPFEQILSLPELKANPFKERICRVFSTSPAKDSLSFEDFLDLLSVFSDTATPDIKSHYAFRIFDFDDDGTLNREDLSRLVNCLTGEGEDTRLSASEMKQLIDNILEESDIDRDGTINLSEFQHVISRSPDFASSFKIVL

SMILES: C/C=C1\[C@H](OC2OC(COC3OC(CO)C(O)C(O)C3O)C(O)C(O)C2O)OC=C(C(=O)OC)[C@H]1CC(=O)OCCc1ccc(O)cc1 (some centres not stated)
- Potency [1]: inactive
- Potency [2]: inactive
- Potency [3]: inactive

SMILES: COC(=O)C1(C)c2[nH]c3ccccc3c2CCN1C(=O)CCl (configuration not stated)
- Potency [1]: inactive
- Potency [2]: 2580 nM (active)
- Potency [3]: 2580 nM (active)

SMILES: CC(=O)OC12COC1CC(O)C1(C)C(=O)C(O)C3=C(C)C(OC(=O)C(O)C(NC(=O)OC(C)(C)C)c4ccccc4)CC(O)(C(OC(=O)c4ccccc4)C21)C3(C)C (configuration not stated)
- Potency [1]: inactive
- Potency [2]: 6.5 nM (active)
- Potency [3]: inactive

SMILES: CCOC(=O)C(CCc1ccccc1)NC(C)C(=O)N1C(=O)N(C)CC1C(=O)O (configuration not stated)
- Potency [1]: inactive
- Potency [2]: inactive
- Potency [3]: inactive

SMILES: CC12CCC3c4ccc(OC5OC(C(=O)O)C(O)C(O)C5O)cc4CCC3C1CCC2O (configuration not stated)
- Potency [1]: inactive
- Potency [2]: inactive
- Potency [3]: inactive

SMILES: C[C@@H]1O[C@@H](O[C@H]2[C@@H]3C=CO[C@@H](O[C@@H]4O[C@H](CO)[C@@H](O)[C@H](O)[C@H]4O)[C@@H]3[C@@]3(CO)O[C@@H]23)[C@H](OC(=O)/C=C/c2ccccc2)[C@H](O)[C@H]1O
- Potency [1]: inactive
- Potency [2]: inactive
- Potency [3]: inactive

SMILES: OCC(CO[C@@H]1O[C@H](CO)[C@@H](O)[C@H](O)[C@H]1O)c1ccc2c(c1)OCO2 (some centres not stated)
- Potency [1]: inactive
- Potency [2]: inactive
- Potency [3]: inactive

SMILES: CC1(C)CC[C@]2(C(=O)O)CC[C@]3(C)C(=CCC4[C@@]5(C)CC[C@H](O[C@@H]6O[C@H](CO)[C@@H](O)[C@H](O)[C@H]6O[C@@H]6O[C@H](CO)[C@@H](O)[C@H](O)[C@H]6O)[C@@](C)(CO)C5CC[C@]43C)[C@@H]2C1 (some centres not stated)
- Potency [1]: inactive
- Potency [2]: inactive
- Potency [3]: inactive

SMILES: COc1cc(C)c(C(=O)O[C@H]2[C@@H](OC(C)=O)[C@H](n3ccc(=O)[nH]c3=O)O[C@@H]2CO)c(OC)c1
- Potency [1]: inactive
- Potency [2]: inactive
- Potency [3]: inactive

SMILES: CC(/C=C/C1=CC2=CC(=O)C(C)(O)C(O)C2=CO1)=C\C(C)CCO (configuration not stated)
- Potency [1]: inactive
- Potency [2]: inactive
- Potency [3]: inactive

SMILES: O=C(O[C@H]1[C@@H]2C=CO[C@@H](O[C@@H]3O[C@H](CO)[C@@H](O)[C@H](O)[C@H]3O)[C@@H]2[C@@]2(CO)O[C@@H]12)c1ccccc1
- Potency [1]: inactive
- Potency [2]: inactive
- Potency [3]: inactive

SMILES: C[C@@H]1O[C@@H](O[C@@H]2CO[C@@H](O[C@H]3CC[C@@]4(C)C(CC[C@]5(C)C4CC=C4[C@@H]6CC(C)(C)CC[C@]6(C(=O)O[C@@H]6O[C@H](CO)[C@@H](O)[C@H](O)[C@H]6O)CC[C@]45C)[C@]3(C)CO)[C@H](O)[C@H]2O[C@@H]2O[C@H](CO)[C@@H](O)[C@H](O)[C@H]2O)[C@H](O)[C@H](O)[C@H]1O (some centres not stated)
- Potency [1]: inactive
- activity change, negative = viability loss [2]: -16% [at 9.23 µM]
- activity change, negative = cell killing [3]: -18.1% [at 9.23 µM]

SMILES: CC(C)CCC[C@@H](C)[C@H]1CC[C@H]2[C@@H]3CC(=O)[C@H]4C[C@@H](O)CC[C@]4(C)[C@H]3CC[C@]12C
- Potency [1]: inactive
- Potency [2]: inactive
- Potency [3]: inactive

SMILES: C#CCN(Cc1cc2c(=O)n(C)c(CN3CCN(C)CC3)nc2cc1Cl)c1ccc(C(=O)NCc2cccnc2)cc1
- Potency [1]: inactive
- Potency [2]: inactive
- Potency [3]: inactive

SMILES: C=C(C(=O)O)C1CCC2(C)CCC(O)C(C)(O)C2C1 (configuration not stated)
- Potency [1]: inactive
- Potency [2]: inactive
- Potency [3]: inactive

SMILES: COC(=O)C12CCC(C)C(C)C1C1=CCC3C4(C)CCC(OC(C)=O)C(C)(C)C4CCC3(C)C1(C)CC2 (configuration not stated)
- Potency [1]: inactive
- Potency [2]: inactive
- Potency [3]: inactive

SMILES: COC(=O)C[C@H]1C(C)(C)[C@H](OC(=O)C(C)C)[C@@]2(O)C(=O)[C@]1(C)C1CC[C@]3(C)C(CC(=O)O[C@H]3c3ccoc3)[C@]13O[C@@H]32 (some centres not stated)
- Potency [1]: inactive
- Potency [2]: inactive
- Potency [3]: inactive

SMILES: C[C@@H]1O[C@@H](O[C@H]2[C@H](O)[C@@H](O[C@@H]3O[C@H](CO)[C@@H](O)[C@H](O[C@@H]4O[C@H](CO)[C@@H](O)[C@H](O)[C@H]4O)[C@H]3O)[C@H](O[C@H]3CC[C@@]4(C)C(=CC[C@@H]5C4CC[C@@]4(C)C5C[C@@H]5OC6(CC[C@@](C)(CO[C@@H]7O[C@H](CO)[C@@H](O)[C@H](O)[C@H]7O)O6)[C@@H](C)[C@@H]54)C3)O[C@@H]2CO)[C@H](O)[C@H](O)[C@H]1O (some centres not stated)
- activity change, negative = inhibition [1]: -1.49% [at 12.4 µM]
- activity change, negative = viability loss [2]: -19.9% [at 9.23 µM]
- activity change, negative = cell killing [3]: -26.3% [at 9.23 µM]

SMILES: CC1=CC(=O)CC2C1(O)CCC(C)C21CC(c2ccoc2)OC1=O (configuration not stated)
- Potency [1]: inactive
- Potency [2]: inactive
- Potency [3]: inactive
